According to PubChem BioAssay AID2546 (National Center for Advancing Translational Sciences (NCATS), 2010):
The campaign covered roughly 310,000 compounds. About 11,000 (3.5%) were called active. Entries that show only a call come without a potency. About 8% were inconclusive and are not listed. The sample holds actives, similar compounds and a random draw of the others, so the mix is not that of the screen. A number with no mark means an inactive call. The call rests on the fitted dose curve; in most records, active means well fitted inhibition curve with a large enough effect; inconclusive means small, poorly fitted or top-dose-only effect, or effect the other way; inactive means flat fitted curve, though single readings scatter.

Experiment: VP16 counterscreen qHTS for inhibitors of ROR gamma transcriptional activity;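 further: Gal4-VP16 expression switched on by copper sulfate through the metallothionein promoter; nearly all actives have a fitted effect of over 50% in size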
Details: Drosophila S2 Gal4-VP16 UAS-luciferase, luminescence, 20 h; series mostly up to 53.6 µM
Potency means the concentration at half of the fitted maximal effect.

SMILES | Potency | activity, negative = inhibition
CCOC(=O)CN/C=C(\C#N)c1ccc(F)cc1 |  | -4.69% [at 10 µM]
C/C(=N/NC(=O)c1ccc(Br)o1)c1ccc(C)o1 | inactive | 
O=C(CN(CC1CCCO1)C(=O)CNS(=O)(=O)c1ccc(Cl)cc1)NCc1ccccc1 (stereo not drawn) | inactive | 
O=C(Nc1ccccc1)OCc1cc(-c2ccc(Cl)cc2)on1 | inactive | 
COc1ccc(Nc2ncnc3sc(C)cc23)cc1 | inactive | 
COc1ccc(C)cc1NC(=S)N1CCOCC1 | inactive | 
Cc1ccccc1NC(=O)Nc1ccccc1N1CCCCC1 | inactive | 
Cc1ccc(NS(=O)(=O)c2ccc(C(C)(C)C)cc2)cn1 | inactive | 
COc1ccc(C(=O)NC2CCN(C(=S)NCCc3ccccc3)CC2)cc1 | inactive | 
Cc1sc2ncn(CC(=O)NCCCC(=O)N(C)Cc3ccccc3)c(=O)c2c1C | inactive | 
CCC(C)c1ccc(NC(=S)NCc2ccccn2)cc1 (stereo not drawn) | 8.91 µM (active) | 
COC(=O)Cc1ccc(NC(=S)NCc2ccco2)cc1 | inactive | 
O=C(Nc1cccc(NC(=O)c2ccc(Br)cc2)c1)c1ccccc1 | inactive | 
CCOc1cc(NC(=O)c2ccccn2)c(OCC)cc1NC(=O)c1ccc(OC)cc1 | inactive | 
CC(C)=CCN1CCN(Cc2cc3ccccc3[nH]2)CC1CCO (stereo not drawn) | inactive | 
Cc1c2c(nc3ccccc13)-c1cccc(=O)n1C2 | 8.91 µM (active) | 
COc1ccc(CCNC(=O)NS(=O)(=O)c2ccc(C)cc2)cc1OC | inactive | 
CCc1ccc(NC(=O)N2CCN(c3ccccc3)CC2)cc1 | inactive | 
NC(=O)c1oc2ccccc2c1NC(=O)Cc1ccccc1 | inactive | 
COc1ccc(NS(=O)(=O)c2ccc(NC(=S)NC(=O)CC(C)C)cc2)cc1 | inactive | 
CC1=C(C(N)=O)C(c2ccc3c(c2)OCO3)n2nc(-c3cccc(C)c3)nc2N1 (stereo not drawn) | 20 µM (active) | 
O=C(c1cc(C(F)(F)F)cc(C(F)(F)F)c1)N1CCC2(CCCN(c3ccccn3)C2)CC1 | 12.6 µM (active) | 
Cc1cc(S(=O)(=O)NCc2ccccn2)c(Cl)cc1Cl | 5.62 µM (active) | 
COC(=O)c1ccc(COC(=O)c2cnc(Cl)c(Cl)c2)cc1 | inactive | 
CCn1c(-c2ccoc2C)n[nH]c1=S | inactive | 
COc1ccc(C(=O)N2CCCC(C(=O)c3ccccc3OC)C2)cc1OC (stereo not drawn) | inactive | 

SMILES | Potency | activity, negative = inhibition
FC(F)(F)Oc1ccc(NC(=S)NCc2ccccc2)cc1 | 11.2 µM (active) | 
Cc1ccc(NC(=S)Nc2ncccc2C)c(C)c1 | 7.08 µM (active) | 
CC(=O)c1ccc(NC(=O)c2sc3nc4n(c(=O)c3c2C)CCCCC4)cc1 | inactive | 
O=C(Nc1cccc(S(=O)(=O)Nc2ccc(Cl)cc2)c1)c1ccc2c(c1)OCCO2 | 0.794 µM (active) | 
CCOC(=O)N1CCN(C(=O)COc2ccc(Cl)cc2C)CC1 | inactive | 
Cc1cc(=O)[nH]c(=S)[nH]1 | inactive | 
O=C(CSc1nc2nccnc2c(=O)n1Cc1cccs1)Nc1ccccc1F | inactive | 
COc1ccccc1NC(=S)N1CCN(c2ccc(F)cc2)CC1 | inactive | 
CCOC(=O)c1cc2c(nc1NC(=S)Nc1ccccc1)CC(C)(CC)OC2 (stereo not drawn) | 7.94 µM (active) | 
Cc1ccc(-n2c(-c3ccc(Cl)cc3)n[nH]c2=S)cc1 | 2.51 µM (active) | 
Cc1cc(NC(=O)c2ccccc2C)no1 | inactive | 
Cc1ccnc(SCC(N)=O)n1 | inactive | 
S=C(NCc1cccnc1)Nc1ccc(Cl)cc1Cl | inactive | 
Cc1ccc(/C=N/NC(=O)CNC(=O)COc2ccccc2)o1 | inactive | 
Cc1ccc(/C=N/NC(=S)Nc2cccc(S(=O)(=O)N(C)C)c2)o1 | 15.8 µM (active) | 
O=C(NCCc1c[nH]c2ccccc12)c1cccc(Br)c1 | inactive | 
O=C(NCc1ccccn1)Nc1ccc(F)cc1 | inactive | 
O=C(c1cc(C(=O)N2CCN(c3ccc(F)cc3)CC2)cc([N+](=O)[O-])c1)N1CCN(c2ccc(F)cc2)CC1 | inactive | 
COC(=O)c1c(NC(=O)COc2ccc(Cl)cc2Cl)sc2c1CC(C)(C)NC2(C)C | 22.4 µM (active) | 
COc1ccc(C(=O)NNC(=S)NC(=O)c2ccccc2[N+](=O)[O-])cc1 | inactive | 
C=CCNC(=S)NNC(=O)c1ccc(Br)o1 | inactive | 
Cc1cc2occ(CC(=O)NNC(=O)c3ccccc3F)c2cc1C | inactive | 
O=CN1CCN(C(=O)c2ccc3c(c2)OCO3)CC1 | inactive | 
COc1cccc(OC)c1C(=O)Nc1c(C(=O)N2CCN(c3ccccn3)CC2)oc2ccccc12 | inactive | 
Cc1ccn2c(=O)c(C(=O)NCCC3=CCCCC3)c(O)nc2c1 | inactive | 
CCC(NC(=O)c1cc(COc2ccc(F)c(F)c2)on1)c1ccncc1 (stereo not drawn) | inactive | 

SMILES | Potency | activity, negative = inhibition
O=c1cc(-c2ccc(O)c(O)c2)oc2cccc(O)c12 | 12.6 µM (active) | 
COc1cc(CN2CCCC(C(=O)c3ccc(SC)cc3)C2)cc(Cl)c1O (stereo not drawn) | inactive | 
N#CC1(NC(=O)COC(=O)CCN=C2NS(=O)(=O)c3ccccc32)CCCCC1 | inactive | 
Cc1nnc2n1N=C(c1ccccc1)CS2 | inactive | 
C=CCNC(=O)CSc1nc2scc(-c3ccco3)c2c(=O)n1CC=C | inactive | 
Nc1nonc1-n1nnc(C(=O)N/N=C/c2cc(Br)ccc2O)c1CSC1=NCCS1 | 4.47 µM (active) | 
COC(=O)c1ccc(OC(=O)c2cnccn2)cc1 | inactive | 
Cc1nn(C(C)C(=O)NCCC2=CCCCC2)c(=O)c2nn(-c3ccccc3)c(C)c12 (stereo not drawn) | inactive | 
COC(=O)Cc1ccc(OCC(=O)Nc2ccc(OC(F)(F)F)cc2)cc1 | inactive | 
O=C(NNS(=O)(=O)c1ccc(F)cc1)c1ccc([N+](=O)[O-])cc1Cl | inactive | 
CC/C(C)=N/Nc1nc2sc3c(c2c(=O)[nH]1)CC(C)(C)OC3 | inactive | 
CCc1ccc(CNC(=O)C2CCCN(c3nc4ccccc4o3)C2)cc1 (stereo not drawn) | inactive | 
O=C(Nc1ccccc1)c1ccco1 | inactive | 
CC(=O)Nc1ccc(NC(=O)CC2CCCC2)cc1 | inactive | 
O=C(Nc1ccc(NC(=O)c2cccs2)cc1)c1ccc2ccccc2c1 | inactive | 
CCN(CC)CCn1c(=S)[nH]c2ncccc2c1=O | inactive | 
O=C(Nc1ccccc1C(F)(F)F)N1CCCC1c1cccnc1 (stereo not drawn) | inactive | 
S=c1[nH]c2ccccc2c2ccccc12 | 17.8 µM (active) | 
C/[N+]([O-])=C\c1ccc([N+](=O)[O-])o1 | inactive | 
Cc1cc(C(=O)N/N=C/c2ccccc2[N+](=O)[O-])c(C)o1 | inactive | 
CN1C/C(=C/c2cccs2)C(=O)/C(=C\c2cccs2)C1 | inactive | 
O=C(Nc1nc(-c2ccc(-c3ccccc3)cc2)cs1)c1cnccn1 | 2 µM (active) | 
Cc1noc(C)c1C(=O)OCC(=O)/C=C1\N(C)c2ccccc2C1(C)C | inactive | 
COc1ccc(C(=O)Nc2ccc(NC(=O)C(C)C)nc2)cc1 | inactive | 
O=C(N/N=C/c1ccccc1O)/C(=C/c1ccccc1)CCO | 1.12 µM (active) | 
CC1CCN(c2ccc(C(=O)NCc3ccc4c(c3)OCO4)cc2[N+](=O)[O-])CC1 | inactive | 

SMILES | Potency | activity, negative = inhibition
COc1ccc2cc(S(=O)(=O)Nc3ccccn3)ccc2c1 | inactive | 
C=CCn1c(SCc2csc(C)n2)nc2scc(-c3ccc(C)o3)c2c1=O | inactive | 
Oc1c(C(c2ccccn2)N2CCOCC2)ccc2cccnc12 (stereo not drawn) | 2.82 µM (active) | 
CCN(CC(=O)Nc1ccc(Cl)c(S(=O)(=O)N(C)C)c1)Cc1nc2ccccc2c(=O)[nH]1 | inactive | 
COc1ccc(NC(=O)C2CCN(S(=O)(=O)c3ccc4[nH]c(=O)oc4c3)CC2)c(OC)c1 | inactive | 
CC1CC2=C(CC1/C=N/NC(N)=S)C(C)(C)CCC2 (stereo not drawn) | 2.82 µM (active) | 
COc1ccccc1CNC(=O)c1ccc(N(C)S(=O)(=O)c2ccc(C)cc2)cc1 | inactive | 
COc1ccccc1N(C)C(=O)c1cc(S(=O)(=O)N2CCc3ccccc32)cn1C | inactive | 
CCC1Oc2ccccc2N(CC(=O)NCCCN2CCN(CC)CC2)C1=O (stereo not drawn) | inactive | 
COc1ccc(Cc2nc(-c3ccccn3)no2)cc1OC | inactive | 
Cc1nc2ccc(C(=O)N(C)CC3CCCN(CCc4ccc(Cl)cc4)C3)cc2[nH]1 (stereo not drawn) | inactive | 
CS(=O)(=O)c1ccc2nc(NC(=O)c3ccc(N4CCCC4=O)cc3)sc2c1 | inactive | 
CN(CCc1ccccn1)C(=O)c1ccc(OC2CCN(CCc3ccccc3)CC2)cc1 | inactive | 
COc1ccccc1CN1CCNC(=O)C1CC(=O)N(C)CC1CCOCC1 (stereo not drawn) | inactive | 
CCOC(=O)[C@@H]1[C@H]2COc3cc(OC)ccc3[C@@H]2N2C(=O)N(c3cccc(C)c3)C(=O)[C@@]12C | inactive | 
Cc1ccc2c(=O)cc(C(=O)NCCc3ccc(S(N)(=O)=O)cc3)oc2c1C | inactive | 
Cc1ccccc1CNC(=O)CCC(=O)N1Cc2ccccc2Oc2ncccc21 | inactive | 
Cc1ccc(N(C(=O)c2snc(C(N)=O)c2N)C(C(=O)NCC2CCCO2)c2c[nH]c3ccccc23)cc1 (stereo not drawn) | inactive | 
COc1cc(/C=N/Nc2nc3ccccc3s2)ccc1O | inactive | 
CCOC(=O)CSc1nc2sc3c(c2c(=O)[nH]1)CC(C)(C)OC3 | inactive | 
Cc1ccccc1C(=O)Nc1ccc(N2CCCCCC2)cc1 | inactive | 
CC1CCN(CCCn2c(SCC(=O)NC3CCCC3)nc3ccccc3c2=O)CC1 | inactive | 
COc1ccc(-n2ncc3c2CC(C)(C)CC3NC(=O)CCc2c(C)noc2C)cc1 (stereo not drawn) | inactive | 
COc1ccc(CN2CN(C(C)C)CSC2=S)cc1 | inactive | 
CCOc1ccc(NC(=O)C2CCN(C(=O)N3CCOc4ccccc43)CC2)cc1 | inactive | 
